From PubChem BioAssay AID1159580 (chemical genetic matrix, 2015)
Where “and” joins values, the source holds several entries; their conditions need not be identical. Equal entries are not always repeated. The campaign covered roughly 5,500 compounds. About 2,000 (36%) were called active. Not shown: some 18% with an inconclusive outcome. No stated cut-off is given here; in the data, active means normalized growth mostly below about 0.91 (no sharp cut-off); inconclusive means no clear call, values can overlap the other calls; inactive means mostly above about 0.92. This is one part of the list.

Assay: chemical genetic growth profiling, strain panel (AID 1159580);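 further: tested at 20 µM; growth read once vehicle control cultures reached saturation at 30 °C; 1 = growth at the plate median or of vehicle wells; lower values mean less growth of the strain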
Settings: growth OD

Measured: normalized growth

CCN(Cc1ccncc1)C(=O)C(CO)c1ccccc1 (stereo unspecified)
inactive: S. cerevisiae deletion strains, locus YJR075W, strain HOC1, active compounds read low 0.989 | S. cerevisiae deletion strains, locus YKL009W, strain mrt4, active compounds read low 1.01 | S. cerevisiae deletion strains, locus YKL068W, active compounds read low 0.982 | S. cerevisiae deletion strains, locus YKL085W, strain MDH1 (second series), active compounds read low 0.977 | S. cerevisiae deletion strains, locus YKL085W, strain MDH1, active compounds read low 0.977 | S. cerevisiae deletion strains, locus YKL160W, strain elf1, active compounds read low 1.02 | S. cerevisiae deletion strains, locus YKL190W, strain CNB1, active compounds read low 0.992 | S. cerevisiae deletion strains, locus YKR001C, strain vps1, active compounds read low 0.999 | S. cerevisiae deletion strains, locus YKR026C, strain gcn3, active compounds read low 1.04 | S. cerevisiae deletion strains, locus YKR091W, strain srl3, active compounds read low 1.02 | S. cerevisiae deletion strains, locus YLL001W, strain dnm1, active compounds read low 1.02 | S. cerevisiae deletion strains, locus YLL026W, active compounds read low 1.03 | S. cerevisiae deletion strains, locus YLL041C, strain sdh2, active compounds read low 1.02 | S. cerevisiae deletion strains, locus YLR027C, strain aat2, active compounds read low 1.02 | S. cerevisiae deletion strains, locus YLR039C, strain RIC1, active compounds read low 0.977 | S. cerevisiae deletion strains, locus YLR058C, strain SHM2, active compounds read low 0.998 | S. cerevisiae deletion strains, locus YLR102C, strain apc9, active compounds read low 0.991 | S. cerevisiae deletion strains, locus YLR113W, strain HOG1, active compounds read low 0.988 | S. cerevisiae deletion strains, locus YLR221C, strain rsa3, active compounds read low 1.03 | S. cerevisiae deletion strains, locus YLR258W, strain gsy2, active compounds read low 1.05 | S. cerevisiae deletion strains, locus YLR262C, strain YPT6 (second series), active compounds read low 1.07 | S. cerevisiae deletion strains, locus YLR262C, strain YPT6, active compounds read low 1.01 | S. cerevisiae deletion strains, locus YLR268W, strain sec22, active compounds read low 0.954 | S. cerevisiae deletion strains, locus YLR320W, strain mms22, active compounds read low 1.02 | S. cerevisiae deletion strains, locus YLR330W, strain CHS5, active compounds read low 0.991 | S. cerevisiae deletion strains, locus YLR342W, strain FKS1 (second series), active compounds read low 1.05 | S. cerevisiae deletion strains, locus YLR342W, strain FKS1, active compounds read low 1.02 | S. cerevisiae deletion strains, locus YLR357W, strain rsc2, active compounds read low 1.04 | S. cerevisiae deletion strains, locus YLR370C, strain arc18, active compounds read low 1.03 | S. cerevisiae deletion strains, locus YLR371W, strain rom2, active compounds read low 0.989 | S. cerevisiae deletion strains, locus YLR384C, strain iki3, active compounds read low 1.03 | S. cerevisiae deletion strains, locus YLR418C, strain cdc73, active compounds read low 0.995 | S. cerevisiae deletion strains, locus YML016C, strain PPZ1, active compounds read low 1 | S. cerevisiae deletion strains, locus YML032C, strain rad52, active compounds read low 0.978 | S. cerevisiae deletion strains, locus YML120C, strain ndi1, active compounds read low 1.03 | S. cerevisiae deletion strains, locus YML124C, strain tub3, active compounds read low 0.997 | S. cerevisiae deletion strains, locus YMR058W, strain fet3, active compounds read low 1.02 | S. cerevisiae deletion strains, locus YMR078C, strain ctf18, active compounds read low 0.999 | S. cerevisiae deletion strains, locus YMR125W, strain sto1, active compounds read low 1.03 | S. cerevisiae deletion strains, locus YMR129W, active compounds read low 1.02 | S. cerevisiae deletion strains, locus YMR205C, strain PFK2, active compounds read low 1.05 | S. cerevisiae deletion strains, locus YMR223W, strain ubp8, active compounds read low 1.02 | S. cerevisiae deletion strains, locus YMR231W, strain pep5, active compounds read low 1.03 | S. cerevisiae deletion strains, locus YMR263W, strain SAP30, active compounds read low 0.999 and 1 | S. cerevisiae deletion strains, locus YMR307W, strain GAS1, active compounds read low 1.05 and 1.01 | S. cerevisiae deletion strains, locus YNL067W, strain RPL9B, active compounds read low 0.98 | S. cerevisiae deletion strains, locus YNL071W, strain lat1, active compounds read low 1.03 | S. cerevisiae deletion strains, locus YNL128W, strain TEP1, active compounds read low 0.985 | S. cerevisiae deletion strains, locus YNL153C, strain GIM3, active compounds read low 0.992 | S. cerevisiae deletion strains, locus YNL175C, strain NOP13, active compounds read low 0.995 | S. cerevisiae deletion strains, locus YNL183C, strain NPR1, active compounds read low 0.944 | S. cerevisiae deletion strains, locus YNL197C, strain WHI3, active compounds read low 1.02 | S. cerevisiae deletion strains, locus YNL209W, strain ssb2, active compounds read low 1.04 | S. cerevisiae deletion strains, locus YNL224C, strain SQS1, active compounds read low 1 | S. cerevisiae deletion strains, locus YNL233W, strain BNI4, active compounds read low 1 | S. cerevisiae deletion strains, locus YNL248C, strain rpa49, active compounds read low 1.02 | S. cerevisiae deletion strains, locus YNL250W, strain rad50, active compounds read low 0.982 | S. cerevisiae deletion strains, locus YNL271C, strain bni1, active compounds read low 0.982 | S. cerevisiae deletion strains, locus YNL298W, strain CLA4, active compounds read low 1 | S. cerevisiae deletion strains, locus YNL307C, strain MCK1, active compounds read low 0.994 | S. cerevisiae deletion strains, locus YNL322C, strain KRE1 (second series), active compounds read low 1.03 | S. cerevisiae deletion strains, locus YNL322C, strain KRE1, active compounds read low 0.992 | S. cerevisiae deletion strains, locus YNR049C, strain mso1, active compounds read low 1.04 | S. cerevisiae deletion strains, locus YNR052C, strain pop2, active compounds read low 0.991 | S. cerevisiae deletion strains, locus YOL006C, strain TOP1, active compounds read low 0.948 | S. cerevisiae deletion strains, locus YOL012C, strain htz1 0.82 | S. cerevisiae deletion strains, locus YOL147C, strain pex11, active compounds read low 0.986 | S. cerevisiae deletion strains, locus YOR001W, strain rrp6, active compounds read low 1.02 | S. cerevisiae deletion strains, locus YOR061W, strain CKA2, active compounds read low 0.988 | S. cerevisiae deletion strains, locus YOR069W, strain VPS5, active compounds read low 1 | S. cerevisiae deletion strains, locus YOR070C, strain gyp1, active compounds read low 1.02 | S. cerevisiae deletion strains, locus YOR080W, strain dia2, active compounds read low 1.03 | S. cerevisiae deletion strains, locus YOR083W, strain WHI5 (second series), active compounds read low 1 | S. cerevisiae deletion strains, locus YOR083W, strain WHI5, active compounds read low 1.01 | S. cerevisiae deletion strains, locus YOR106W, strain vam3, active compounds read low 1.03 | S. cerevisiae deletion strains, locus YOR136W, strain idh2, active compounds read low 0.997 | S. cerevisiae deletion strains, locus YOR144C, strain elg1, active compounds read low 0.992 | S. cerevisiae deletion strains, locus YOR184W, strain ser1, active compounds read low 1.01 | S. cerevisiae deletion strains, locus YOR231W, strain MKK1, active compounds read low 0.987 | S. cerevisiae deletion strains, locus YOR265W, strain rbl2, active compounds read low 1.02 | S. cerevisiae deletion strains, locus YOR270C, strain vph1, active compounds read low 1.05 | S. cerevisiae deletion strains, locus YOR290C, strain snf2, active compounds read low 1.01 | S. cerevisiae deletion strains, locus YOR316C, strain cot1, active compounds read low 0.984 | S. cerevisiae deletion strains, locus YPL051W, strain arl3, active compounds read low 1.04 | S. cerevisiae deletion strains, locus YPL055C, strain LGE1, active compounds read low 1 | S. cerevisiae deletion strains, locus YPL078C, strain atp4, active compounds read low 1.02 | S. cerevisiae deletion strains, locus YPL106C, strain sse1, active compounds read low 1.02 | S. cerevisiae deletion strains, locus YPL240C, strain hsp82, active compounds read low 1.03 | S. cerevisiae deletion strains, locus YPL241C, strain CIN2, active compounds read low 0.999 | S. cerevisiae deletion strains, locus YPL256C, strain CLN2, active compounds read low 0.977 | S. cerevisiae deletion strains, locus YPR119W, strain clb2, active compounds read low 0.987 | S. cerevisiae deletion strains, locus YPR141C, strain kar3, active compounds read low 0.99 | S. cerevisiae deletion strains, locus YPR163C, strain tif3, active compounds read low 0.982 | S. cerevisiae deletion strains, locus YPR167C, strain met16, active compounds read low 0.973 | S. cerevisiae deletion strains, strain wtn01, active compounds read low 0.991 | S. cerevisiae strains, strain wild type, active compounds read low 0.995
